Data on 153 variants can be found in a collection of fitness landscapes (doi:10.1016/j.celrep.2020.107928).

To fix the notation:
B1: Caulobacter ParB omega fusion; a variant is named by its letters at X, in order, B8GW30 (parent)
chain: MESVVVGEPGMSEGRRGLGRGLSALLGEVDAAPAQAPGEQLGGSREAPIEILQRNPDQPRRTFREEDLEDLSNSIREKGVLQPILVRPSPDTAGEYQIVAGERAWRAAQRAGLKTVPIMVRELDDLAVLEIGIIENVQRADLNVLEEALSYKVLMEKFERTQENIAQTIGKSXSHVANXMRLLXLPDEVQSYLVSGELTAXHARAIAAAADPVALAKQIIEGGLSVRETEALARKAPNLSAGKSKGGRPPRVKDTDTQALESDLSSVLGLDVSIDHRGSTGTLTITYATLEQLDDLCNRLTRGI

In all, about 81,000 sequences were measured (“one-hybrid fitness for binding NBS DNA”: median about -0.1, highest 2% from about 0.36 on). This excerpt belongs to a sample that is enriched for the highest values.

The variants in this test derive from B1. Put plainly: one-hybrid fitness for binding NBS DNA (the Noc-binding site; scaled: cognate 1, non-cognate 0); higher = stronger binding. The following applies: with NBS DNA site. In outline: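 On M9-minus-histidine containing 0.1 mM IPTG and 5 mM 3-AT, E. coli USO cells with a HIS3 reporter, site 19 bp from the promoter, grew 48 hours at 37°C to select Caulobacter ParB libraries randomised at four specificity codons. Plasmids from before and after were Illumina-sequenced, with three replicate libraries pooled and variants under 10 reads left out. Fitness is the log change in variant-to-wild-type read ratio, rescaled against cognate and non-cognate.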
Consider LHLS, for which the “one-hybrid fitness for binding NBS DNA” value was not above 0.2.
In the case of ILDG, the “one-hybrid fitness for binding NBS DNA” value was not above 0.2.
The figure for GDTF is not above 0.2; for TMRI it is not above 0.2.
The figure for MQPC is not above 0.2.
The result for MRDI reads not above 0.2; that for WQSY, not above 0.2.
Turning to RYAH, the “one-hybrid fitness for binding NBS DNA” value was not above 0.2.
The figure for RYCC is not above 0.2; for RYFT it is not above 0.2; for RYAT it is 0.461.
The figure for RYCG is not above 0.2.
RYCT: the “one-hybrid fitness for binding NBS DNA” value came to 0.372.
The figure for TALL is not above 0.2.
With HITC, the “one-hybrid fitness for binding NBS DNA” value was not above 0.2.
The result for LYGC reads not above 0.2.
The result for QTWT reads 0.543; that for DTRT, not above 0.2; that for QTYT, 0.572.
The figure for QHWN is not above 0.2.
Consider QHWT, for which the “one-hybrid fitness for binding NBS DNA” value is 0.375.
The figure for QTRT is 0.891; for NTRT it is not above 0.2; for QHWD it is not above 0.2.
The result for QTWH reads not above 0.2; that for QTWD, not above 0.2.
The result for DQMC reads not above 0.2.
As to HTHS, the “one-hybrid fitness for binding NBS DNA” value was not above 0.2.
In the case of SPAK, the “one-hybrid fitness for binding NBS DNA” value is not above 0.2.
The figure for IRFR is not above 0.2; for WCIR it is not above 0.2.
The result for QSWT reads 0.348.
The figure for QTST is 0.61; for QTSC it is 0.214.
On to QTND, for which the “one-hybrid fitness for binding NBS DNA” value was found to be 0.227.
The figure for QTNP is not above 0.2; for QTNT it is 0.71.
The figure for QTDT is 0.448; for QTSF it is not above 0.2; for QPWT it is not above 0.2.
The result for QCWT reads 0.461; that for IHPM, not above 0.2.
Take MVSY: the “one-hybrid fitness for binding NBS DNA” value was not above 0.2.
TTTW: the “one-hybrid fitness for binding NBS DNA” value was not above 0.2.
The result for HGWD reads not above 0.2; that for LSVE, not above 0.2.
The figure for EWQK is not above 0.2; for GLRI it is not above 0.2; for TRMF it is not above 0.2.
Consider IGRY, for which the “one-hybrid fitness for binding NBS DNA” value was not above 0.2.
Regarding TPKT, the “one-hybrid fitness for binding NBS DNA” value was not above 0.2.
The result for TCVR reads not above 0.2.
The result for TPVQ reads 0.763; that for TPKQ, not above 0.2.
As to TRSQ, the “one-hybrid fitness for binding NBS DNA” value was not above 0.2.
The result for TPVR reads 0.513; that for TSVQ, not above 0.2; that for TPVT, 0.375.
For the variant TPKR, the “one-hybrid fitness for binding NBS DNA” value worked out at 0.351.
Regarding TCVT, the “one-hybrid fitness for binding NBS DNA” value was not above 0.2.
The figure for TTSQ is not above 0.2; for TSSQ it is 0.493.
Turning to VMCN, the “one-hybrid fitness for binding NBS DNA” value is not above 0.2.
The result for SSHR reads 0.261; that for WIIS, not above 0.2.
The result for QDAC reads not above 0.2; that for YRCS, not above 0.2.
As to QPDL, the “one-hybrid fitness for binding NBS DNA” value is not above 0.2.
The figure for QYVG is not above 0.2; for RKCC it is not above 0.2; for HGRR it is not above 0.2.
The figure for EGQR is not above 0.2; for QAKA it is 0.521; for QAVA it is not above 0.2.
The figure for QHVA is not above 0.2.
In the case of QHKA, the “one-hybrid fitness for binding NBS DNA” value stood at 0.597.
The figure for QMIA is not above 0.2.
The figure for QHIA is not above 0.2.
The figure for QPKA is not above 0.2; for QMKA it is 0.596; for QALA it is not above 0.2.
As for QMVA, the “one-hybrid fitness for binding NBS DNA” value is not above 0.2.
The figure for QCKA is 0.608.
The result for QIKA reads 0.351; that for NDTL, not above 0.2.
The figure for YAKI is not above 0.2; for LRRN it is not above 0.2.
For the variant TCKG, the “one-hybrid fitness for binding NBS DNA” value was not above 0.2.
In the case of WGAS, the “one-hybrid fitness for binding NBS DNA” value is not above 0.2.
The result for PPRC reads not above 0.2.
As to QLLA, the “one-hybrid fitness for binding NBS DNA” value is not above 0.2.
The result for QLKA reads 0.466.
Turning to QSVA, the “one-hybrid fitness for binding NBS DNA” value was not above 0.2.
The result for QSKA reads 0.558.
Consider QLVA, for which the “one-hybrid fitness for binding NBS DNA” value was not above 0.2.
The result for QKKA reads 0.577.
Regarding QKPA, the “one-hybrid fitness for binding NBS DNA” value is not above 0.2.
The result for QKVA reads not above 0.2.
The figure for QWKA is not above 0.2; for AVKE it is not above 0.2.
The figure for NQRA is not above 0.2; for FGAF it is not above 0.2.
In the case of QMVP, the “one-hybrid fitness for binding NBS DNA” value was not above 0.2.
The figure for QMKG is 0.336; for QMKR it is 1.03; for QMVR it is 0.424.
Turning to QMKL, the “one-hybrid fitness for binding NBS DNA” value was 0.262.
The figure for QMVD is not above 0.2; for TAHS it is not above 0.2.
The result for IMVC reads not above 0.2.
The result for HTKM reads not above 0.2; that for KTGG, not above 0.2; that for ETHC, not above 0.2.
Regarding RRLG, the “one-hybrid fitness for binding NBS DNA” value amounted to 0.245.
The figure for RRLQ is 0.209; for RRQR it is 0.765; for RRLR it is 0.702.
The figure for RRDR is 0.666; for RRGQ it is 0.239.
Regarding RRQF, the “one-hybrid fitness for binding NBS DNA” value turned out to be 0.221.
The result for RRGR reads 0.744; that for RRQK, 0.261.
The result for RPDR reads not above 0.2.
The figure for RRGF is not above 0.2; for SFAS it is not above 0.2; for HDCG it is not above 0.2.
For DQVR, the “one-hybrid fitness for binding NBS DNA” value is not above 0.2.
The result for KNLL reads not above 0.2; that for DPPY, not above 0.2; that for PPNW, not above 0.2.
The result for ARKC reads not above 0.2; that for HVNI, not above 0.2.
The figure for HCSE is not above 0.2; for RERR it is not above 0.2.
As to RRRR, the “one-hybrid fitness for binding NBS DNA” value was found to be 0.904.
The figure for RRSM is 0.311; for RRER it is 0.629; for RCER it is 0.245.
The result for RRNG reads 0.343; that for RRSR, 0.756.
The figure for RGRR is 0.336.
As to RRNE, the “one-hybrid fitness for binding NBS DNA” value was not above 0.2.
With RPER, the “one-hybrid fitness for binding NBS DNA” value is not above 0.2.
The result for RRSF reads not above 0.2; that for RRNR, 0.813; that for PAQI, not above 0.2.
The figure for TDSA is not above 0.2; for YSRC it is not above 0.2; for RRCC it is 0.325.
RRHF: the “one-hybrid fitness for binding NBS DNA” value was found to be 0.207.
The result for RRWR reads 0.732.
In the case of RRHR, the “one-hybrid fitness for binding NBS DNA” value was found to be 0.771.
The figure for RRHQ is 0.293.
